In PubChem BioAssay (EPA / NIEHS):
Inconclusive results are not listed. The source made the active and inactive calls. How the source made its calls, unless noted: active means hit-call score of the fitted dose curve at least 0.9, where 1 is the maximum; inactive means score below 0.9.

How the values were obtained:
[1] = target: Oxysterols receptor LXR-alpha (Homo sapiens) (UniProt Q13133); assay: ATG_LXRa_TRANS: Attagene TRANS-FACTORIAL HepG2 Assay for human Liver X Receptor alpha (LXRa) (AID 2282980; active means hit-call score of the fitted dose curve at least 0.9, where 1 is the maximum); details: HepG2 Attagene TRANS reporter, LXRa transactivation
How it was run: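 HepG2 cells were transiently transfected with multiplexed reporter units driven by chimeric LXRa–GAL4 fusion proteins, then dosed for 24 h. Reporter mRNA was quantified by RT-PCR, fluorescent labelling and capillary electrophoresis; gain of signal fitted against DMSO baseline.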

[2] = CCTE_Harrill_HTTr_CellCount_MCF7: CCTE's Cell Proliferation Assessment for the High-Throughput Transcriptomics (HTTr) Platform, Harrill Lab (AID 2284012; active means hit-call score of the fitted dose curve at least 0.9, where 1 is the maximum;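 further: count of Hoechst-stained nuclei per well by high-content imaging in MCF-7 cells; cells exposed to compound for six hours; intended direction is loss of nuclei count meaning fewer cells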)
How it was run: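 Chemicals in eight-point dilution series are added to MCF-7 cells for six hours, nuclei are stained with Hoechst and imaged, and per-well nuclei counts are fitted in both directions relative to DMSO controls.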

[3] = target: human Aurora Kinase A - serine/threonine-protein Kinase 6 (AurA), AURKA (gene 6790) (UniProt O14965); assay: NVS_ENZ_hAurA: NovaScreen (NVS) Enzymatic Assay for human Aurora Kinase A - serine/threonine-protein Kinase 6 (AurA) (AID 2283142; active means hit-call score of the fitted dose curve at least 0.9, where 1 is the maximum)
How it was run: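 Cell-free enzymatic assay with human Aurora A, 1 hour after dosing. Fluorescent substrate turnover detected after electrophoretic mobility shift separation of substrate and product. Screened at 25 uM, actives retested in concentration-response up to 50 uM.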

[4] = target: human Ephrin type-A Receptor 2 (EphA2), EPHA2 (gene 1969) (UniProt P29317); assay: NVS_ENZ_hEphA2: NovaScreen (NVS) Enzymatic Assay for human Ephrin type-A Receptor 2 (EphA2) (AID 2283155; active means hit-call score of the fitted dose curve at least 0.9, where 1 is the maximum)
How it was run: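 Cell-free recombinant EphA2 kinase with specific substrate, 1 h, fluorescence with electrophoretic mobility-shift separation of substrate and product. Primary screen at 25 uM in duplicate; hits retested in singleton concentration-response up to 50 uM, referenced to DMSO.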

[5] = target: human MET Proto-Oncogene, Receptor Tyrosine Kinase (MET), MET (gene 4233) (UniProt P08581); assay: NVS_ENZ_hMet: NovaScreen (NVS) Enzymatic Assay for human MET Proto-Oncogene, Receptor Tyrosine Kinase (MET) (AID 2283180; active means hit-call score of the fitted dose curve at least 0.9, where 1 is the maximum)
How it was run: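 Cell-free MET kinase assay using recombinant protein and fluorescent substrate, with mobility-shift separation; read 1 h after dosing. Primary duplicate at 25 uM; actives in singleton concentration-response to 50 uM maximum. Signal loss versus DMSO.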

[6] = target: rat Oxytocin Receptor (OXT), Oxtr (gene 25342) (UniProt P70536); assay: NVS_GPCR_rOXT: NovaScreen (NVS) G Protein-Coupled Receptor Assay for rat Oxytocin Receptor (OXT) (AID 2283330; active means hit-call score of the fitted dose curve at least 0.9, where 1 is the maximum)
How it was run: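 Radioligand displacement on rat uterine membranes, 1 h incubation, filter-based scintillation counting. Chemicals were screened in duplicate at 25 uM, and those passing threshold were retested in concentration-response up to 50 uM. Loss of binding was fitted versus DMSO.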

[7] = target: Norway rat Vesicular Monoamine Transporter (VMAT2), neurotransmitter transporter, Slc18a2 (gene 25549) (UniProt Q01827); assay: NVS_TR_rVMAT2: NovaScreen (NVS) Transporter Assay for Norway rat Vesicular Monoamine Transporter (VMAT2), neurotransmitter transporter (AID 2283376; active means hit-call score of the fitted dose curve at least 0.9, where 1 is the maximum;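 further: actives lower the bound radioligand signal below the DMSO level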)
How it was run: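 Radioligand displacement binding on rat forebrain tissue preparation, filter-based scintillation read-out 1 hour after dosing. Primary screen in duplicate at 25 uM, then concentration series for actives; loss of signal versus DMSO.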

[8] = read-out: Vascular cell adhesion molecule 1 (VCAM1), VCAM1 (gene 7412); assay: BSK_MyoF_VCAM1: BioMAP Diversity Plus: MyoF Assay for Vascular cell adhesion molecule 1 (VCAM1) Biomarker Activity (AID 2284231); details: primary human lung fibroblasts
How it was run: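 Primary human lung fibroblasts were dosed with test chemical for 24 h, then cell-surface VCAM-1 was measured by ELISA. Activity was fitted in the positive direction against DMSO as negative control and baseline.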

[9] = read-out: Collagen IV, COL4A1 (gene 1282); assay: BSK_MyoF_CollagenIV: BioMAP Diversity Plus: MyoF Assay for Collagen IV Biomarker Activity (AID 2284247); details: primary human lung fibroblasts
How it was run: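 Steps: dose human lung fibroblasts; culture 24 h; quantify Collagen IV by ELISA; fit increase versus DMSO control. Parallel SRB total-protein staining (0.1% SRB after 10% TCA fixation, 560 nm) tracks overt cytotoxicity.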

[10] = read-out: Plasminogen activator inhibitor-1 (PAI1), SERPINE1 (gene 5054); assay: BSK_MyoF_PAI1: BioMAP Diversity Plus: MyoF Assay for Plasminogen activator inhibitor-1 (PAI1) Biomarker Activity (AID 2284256); details: primary human lung fibroblasts
How it was run: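 ELISA read-out of PAI-1 from primary human lung fibroblast cultures 24 h after dosing; gain-of-signal fit versus DMSO control.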

[11] = read-out: Interleukin-8 (IL8), CXCL8 (gene 3576); assay: BSK_MyoF_IL8: BioMAP Diversity Plus: MyoF Assay for Interleukin-8 (IL8) Biomarker Activity (AID 2284261); details: primary human lung fibroblasts
How it was run: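 ELISA read-out of IL-8 from primary human lung fibroblasts, 24 h post-dose; positive-direction curve fitting relative to DMSO vehicle baseline.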

Decorin, DCN (gene 1634) = assay: BSK_MyoF_Decorin: BioMAP Diversity Plus: MyoF Assay for Decorin Biomarker Activity (AID 2284265); details: primary human lung fibroblasts
How it was run: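 Human lung fibroblasts in the MyoF system were exposed to compound for 24 h, after which decorin was quantified by ELISA. Activity was fitted in the positive direction relative to DMSO negative control.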

[12] = BSK_MyoF_SRB: Viability Assessment in the BioMAP Diversity Plus: MyoF Assay (AID 2284267); details: primary human lung fibroblasts;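 further: total protein by SRB absorbance in parallel cultures as cytotoxicity measure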
How it was run: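 Read-out is SRB absorbance at 560 nm, reflecting total protein in parallel lung fibroblast cultures harvested 24 h after compound addition. Cells were TCA-fixed (10%) and stained with 0.1% SRB; activity is referenced to DMSO.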

[13] = read-out: Matrix Metallopeptidase 1 (MMP1), MMP1 (gene 4312); assay: BSK_MyoF_MMP1: BioMAP Diversity Plus: MyoF Assay for Matrix Metallopeptidase 1 (MMP1) Biomarker Activity (AID 2284268); details: primary human lung fibroblasts
How it was run: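 ELISA readout of MMP1 in primary human lung fibroblast cultures, 24 h post-dosing. Gain of signal versus DMSO vehicle control defines activity. Parallel SRB staining (0.1% after 10% TCA fixation, 560 nm) flags overt cytotoxicity.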

[14] = read-out: TIMP metallopeptidase inhibitor 1 (TIMP1), TIMP1 (gene 7076); assay: BSK_MyoF_TIMP1: BioMAP Diversity Plus: MyoF Assay for TIMP metallopeptidase inhibitor 1 (TIMP1) Biomarker Activity (AID 2284269); details: primary human lung fibroblasts
How it was run: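 Fibroblasts from human lung are dosed with chemical, cultured 24 h, and assayed for TIMP-1 by ELISA. Increases over the DMSO baseline are scored, with SRB total-protein staining run in parallel for cytotoxicity.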

[15] = target: Estrogen-related receptor gamma (Homo sapiens) (UniProt P62508); assay: ATG_ERRg_TRANS: Attagene TRANS-FACTORIAL HepG2 Assay for human Estrogen-Related Receptor gamma (ERRg) (AID 2282977; active means hit-call score of the fitted dose curve at least 0.9, where 1 is the maximum;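 further: hits increase reporter signal over DMSO so potencies reflect activators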); details: HepG2 Attagene TRANS reporter, ERRg transactivation
How it was run: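 Transfect HepG2 with multiple GAL4-UAS reporter transcription units; dose chemicals 24 h; isolate RNA, reverse-transcribe with oligo(dT), PCR-amplify, label with 6-FAM, digest with HpaI; size fragments by capillary electrophoresis. DMSO serves as negative control.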

[16] = target: human Vitamin D Receptor (VDR), VDR (gene 7421) (UniProt P11473); assay: ATG_VDR_TRANS: Attagene TRANS-FACTORIAL HepG2 Assay for human Vitamin D Receptor (VDR) (AID 2283022; active means hit-call score of the fitted dose curve at least 0.9, where 1 is the maximum)
How it was run: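 HepG2 cells were transiently transfected with multiple GAL4-UAS reporter units, so signal reflects exogenous chimeric receptor-Gal4 activity. After 24 h compound exposure, reporter mRNA was measured by RT-PCR, fluorescent labelling and capillary electrophoresis, fitted for gain of signal versus DMSO.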

[17] = CEETOX_H295R_MTT_cell_viability: Viability Assessment in the CeeTox HT-H295R MTT Assay (AID 2283718);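 on AC50: curve fitted both ways so AC50 may mark viability loss or gain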
How it was run: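 Human H295R adrenal cells, prestimulated 48 h with 10 uM forskolin, were exposed 48 h to chemicals in 0.1% DMSO. Viability was measured in the same wells by MTT (0.5 mg/ml, 4 h, 37 C), absorbance 570/650 nm, as percent of controls.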

Measured: AC50

Sequence of human Vitamin D Receptor (VDR), VDR (gene 7421) (P11473 whole entry, looked up, the tested form may be a part): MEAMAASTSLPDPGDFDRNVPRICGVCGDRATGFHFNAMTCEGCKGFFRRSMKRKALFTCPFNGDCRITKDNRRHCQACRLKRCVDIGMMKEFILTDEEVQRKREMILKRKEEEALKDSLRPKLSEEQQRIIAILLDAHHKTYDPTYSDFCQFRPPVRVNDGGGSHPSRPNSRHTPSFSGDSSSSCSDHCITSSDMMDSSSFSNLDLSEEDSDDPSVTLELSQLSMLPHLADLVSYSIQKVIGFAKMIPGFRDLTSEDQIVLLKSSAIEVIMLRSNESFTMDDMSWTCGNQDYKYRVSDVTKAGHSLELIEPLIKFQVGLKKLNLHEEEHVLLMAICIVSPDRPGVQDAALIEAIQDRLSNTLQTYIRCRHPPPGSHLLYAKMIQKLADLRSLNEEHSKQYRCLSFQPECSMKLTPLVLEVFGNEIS
Sequence of Oxysterols receptor LXR-alpha (Homo sapiens) (Q13133 whole entry, looked up, the tested form may be a part): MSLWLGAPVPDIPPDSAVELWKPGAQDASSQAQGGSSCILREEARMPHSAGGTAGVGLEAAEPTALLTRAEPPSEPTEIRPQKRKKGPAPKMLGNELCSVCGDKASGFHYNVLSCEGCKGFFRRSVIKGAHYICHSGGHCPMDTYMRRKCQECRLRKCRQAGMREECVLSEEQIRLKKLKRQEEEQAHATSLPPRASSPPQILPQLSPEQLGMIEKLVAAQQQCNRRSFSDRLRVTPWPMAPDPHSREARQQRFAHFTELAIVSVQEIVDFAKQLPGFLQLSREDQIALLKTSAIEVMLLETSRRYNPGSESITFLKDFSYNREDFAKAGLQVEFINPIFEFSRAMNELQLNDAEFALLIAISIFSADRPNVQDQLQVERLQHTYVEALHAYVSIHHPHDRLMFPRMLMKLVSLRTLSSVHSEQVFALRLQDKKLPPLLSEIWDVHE
Sequence of Estrogen-related receptor gamma (Homo sapiens) (P62508 whole entry, looked up, the tested form may be a part): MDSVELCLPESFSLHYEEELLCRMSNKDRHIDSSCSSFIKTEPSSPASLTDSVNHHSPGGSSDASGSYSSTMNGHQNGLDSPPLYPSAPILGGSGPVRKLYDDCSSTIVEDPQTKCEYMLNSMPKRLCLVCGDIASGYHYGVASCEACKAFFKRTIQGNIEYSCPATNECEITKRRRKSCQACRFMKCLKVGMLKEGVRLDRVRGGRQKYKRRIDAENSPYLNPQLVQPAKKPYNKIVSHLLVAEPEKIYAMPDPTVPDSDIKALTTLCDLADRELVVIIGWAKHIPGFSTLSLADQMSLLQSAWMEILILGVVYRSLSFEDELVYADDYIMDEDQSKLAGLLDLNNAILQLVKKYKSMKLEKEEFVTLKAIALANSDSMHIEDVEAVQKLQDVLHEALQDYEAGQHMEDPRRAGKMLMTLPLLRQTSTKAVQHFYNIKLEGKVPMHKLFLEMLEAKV
Sequence of human Aurora Kinase A - serine/threonine-protein Kinase 6 (AurA), AURKA (gene 6790) (O14965 whole entry, looked up): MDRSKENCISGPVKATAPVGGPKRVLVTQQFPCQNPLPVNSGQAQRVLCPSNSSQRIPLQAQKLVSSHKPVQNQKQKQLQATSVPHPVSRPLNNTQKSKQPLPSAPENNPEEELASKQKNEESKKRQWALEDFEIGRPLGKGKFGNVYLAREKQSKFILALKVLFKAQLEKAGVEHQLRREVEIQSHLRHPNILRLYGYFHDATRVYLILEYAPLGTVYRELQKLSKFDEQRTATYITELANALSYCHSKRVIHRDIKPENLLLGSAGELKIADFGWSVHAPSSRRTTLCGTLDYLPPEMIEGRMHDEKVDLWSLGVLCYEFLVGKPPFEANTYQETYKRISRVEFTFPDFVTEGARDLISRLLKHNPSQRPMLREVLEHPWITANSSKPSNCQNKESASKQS
Sequence of human Ephrin type-A Receptor 2 (EphA2), EPHA2 (gene 1969) (P29317 whole entry, looked up): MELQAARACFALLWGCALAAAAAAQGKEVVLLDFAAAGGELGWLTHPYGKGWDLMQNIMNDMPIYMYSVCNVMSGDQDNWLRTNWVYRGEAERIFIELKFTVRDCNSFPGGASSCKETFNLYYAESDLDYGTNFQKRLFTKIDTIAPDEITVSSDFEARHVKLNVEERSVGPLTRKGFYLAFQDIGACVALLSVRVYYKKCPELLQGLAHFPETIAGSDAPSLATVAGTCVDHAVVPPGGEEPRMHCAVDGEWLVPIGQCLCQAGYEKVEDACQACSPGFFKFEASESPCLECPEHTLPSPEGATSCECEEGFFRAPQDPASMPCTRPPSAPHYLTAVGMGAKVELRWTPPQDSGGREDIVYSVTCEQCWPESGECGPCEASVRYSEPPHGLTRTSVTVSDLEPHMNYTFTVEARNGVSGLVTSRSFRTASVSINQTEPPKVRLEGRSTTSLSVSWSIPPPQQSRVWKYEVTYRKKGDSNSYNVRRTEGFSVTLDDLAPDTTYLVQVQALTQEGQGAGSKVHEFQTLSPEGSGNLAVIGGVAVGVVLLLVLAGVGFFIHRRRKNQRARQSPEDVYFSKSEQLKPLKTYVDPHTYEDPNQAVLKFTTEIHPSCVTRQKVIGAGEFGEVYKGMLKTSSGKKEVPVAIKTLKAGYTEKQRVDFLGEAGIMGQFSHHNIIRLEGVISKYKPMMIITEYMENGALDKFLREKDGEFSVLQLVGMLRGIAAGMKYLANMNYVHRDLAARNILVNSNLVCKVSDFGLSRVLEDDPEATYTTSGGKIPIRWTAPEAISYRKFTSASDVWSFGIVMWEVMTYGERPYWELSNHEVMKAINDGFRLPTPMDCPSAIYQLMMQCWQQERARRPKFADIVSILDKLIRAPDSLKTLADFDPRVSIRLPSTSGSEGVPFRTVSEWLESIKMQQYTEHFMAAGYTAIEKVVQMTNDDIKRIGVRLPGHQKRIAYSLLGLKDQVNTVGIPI
Sequence of human MET Proto-Oncogene, Receptor Tyrosine Kinase (MET), MET (gene 4233) (P08581 whole entry, looked up): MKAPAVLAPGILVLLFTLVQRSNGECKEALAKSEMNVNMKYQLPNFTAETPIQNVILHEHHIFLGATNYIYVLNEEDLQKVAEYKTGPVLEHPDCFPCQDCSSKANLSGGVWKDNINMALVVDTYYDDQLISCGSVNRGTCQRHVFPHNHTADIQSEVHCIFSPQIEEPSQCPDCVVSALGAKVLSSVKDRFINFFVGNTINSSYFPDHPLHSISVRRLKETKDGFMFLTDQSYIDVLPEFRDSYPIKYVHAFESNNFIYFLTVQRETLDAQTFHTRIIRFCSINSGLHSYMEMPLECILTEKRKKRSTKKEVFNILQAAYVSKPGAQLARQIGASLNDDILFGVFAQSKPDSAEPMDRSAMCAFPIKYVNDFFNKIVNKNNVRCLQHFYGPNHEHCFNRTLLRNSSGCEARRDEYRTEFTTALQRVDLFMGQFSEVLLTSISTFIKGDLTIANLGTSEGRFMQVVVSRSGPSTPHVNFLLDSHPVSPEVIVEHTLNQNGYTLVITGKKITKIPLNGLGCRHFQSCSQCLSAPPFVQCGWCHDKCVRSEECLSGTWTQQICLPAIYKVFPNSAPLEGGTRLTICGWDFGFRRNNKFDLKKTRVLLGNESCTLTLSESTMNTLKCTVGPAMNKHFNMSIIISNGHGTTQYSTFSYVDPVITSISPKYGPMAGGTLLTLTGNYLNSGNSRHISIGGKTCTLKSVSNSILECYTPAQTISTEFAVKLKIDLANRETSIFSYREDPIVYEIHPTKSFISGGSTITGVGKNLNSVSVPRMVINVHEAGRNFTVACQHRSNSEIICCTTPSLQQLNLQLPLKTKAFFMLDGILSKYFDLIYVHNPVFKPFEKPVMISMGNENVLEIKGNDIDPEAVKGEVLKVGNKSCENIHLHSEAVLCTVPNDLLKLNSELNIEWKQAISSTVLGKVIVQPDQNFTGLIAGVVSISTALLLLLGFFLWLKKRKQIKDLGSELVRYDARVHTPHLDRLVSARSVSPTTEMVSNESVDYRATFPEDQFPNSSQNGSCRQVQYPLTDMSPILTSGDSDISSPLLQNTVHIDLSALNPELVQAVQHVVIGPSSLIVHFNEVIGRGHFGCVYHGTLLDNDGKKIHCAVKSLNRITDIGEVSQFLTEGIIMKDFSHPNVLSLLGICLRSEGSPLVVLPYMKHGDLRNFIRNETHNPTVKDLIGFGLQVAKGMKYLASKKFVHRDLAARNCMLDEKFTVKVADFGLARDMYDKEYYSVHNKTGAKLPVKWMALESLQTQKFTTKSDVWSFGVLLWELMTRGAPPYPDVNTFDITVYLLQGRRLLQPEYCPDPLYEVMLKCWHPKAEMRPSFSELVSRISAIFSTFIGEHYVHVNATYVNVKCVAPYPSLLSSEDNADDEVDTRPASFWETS
Sequence of Norway rat Vesicular Monoamine Transporter (VMAT2), neurotransmitter transporter, Slc18a2 (gene 25549) (Q01827 whole entry, looked up): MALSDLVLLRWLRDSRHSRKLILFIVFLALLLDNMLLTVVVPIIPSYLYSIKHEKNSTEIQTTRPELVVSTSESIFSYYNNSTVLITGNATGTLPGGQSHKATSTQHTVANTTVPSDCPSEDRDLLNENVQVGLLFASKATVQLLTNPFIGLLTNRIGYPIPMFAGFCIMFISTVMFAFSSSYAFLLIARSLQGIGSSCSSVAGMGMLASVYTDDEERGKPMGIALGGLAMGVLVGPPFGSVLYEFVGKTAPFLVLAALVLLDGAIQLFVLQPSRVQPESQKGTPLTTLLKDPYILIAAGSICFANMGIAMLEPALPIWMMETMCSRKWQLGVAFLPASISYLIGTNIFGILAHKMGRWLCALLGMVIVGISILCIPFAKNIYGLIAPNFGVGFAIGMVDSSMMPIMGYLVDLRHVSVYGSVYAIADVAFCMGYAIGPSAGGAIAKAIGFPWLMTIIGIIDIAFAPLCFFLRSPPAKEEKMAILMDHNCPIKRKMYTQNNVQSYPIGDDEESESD
Sequence of rat Oxytocin Receptor (OXT), Oxtr (gene 25342) (P70536 whole entry, looked up): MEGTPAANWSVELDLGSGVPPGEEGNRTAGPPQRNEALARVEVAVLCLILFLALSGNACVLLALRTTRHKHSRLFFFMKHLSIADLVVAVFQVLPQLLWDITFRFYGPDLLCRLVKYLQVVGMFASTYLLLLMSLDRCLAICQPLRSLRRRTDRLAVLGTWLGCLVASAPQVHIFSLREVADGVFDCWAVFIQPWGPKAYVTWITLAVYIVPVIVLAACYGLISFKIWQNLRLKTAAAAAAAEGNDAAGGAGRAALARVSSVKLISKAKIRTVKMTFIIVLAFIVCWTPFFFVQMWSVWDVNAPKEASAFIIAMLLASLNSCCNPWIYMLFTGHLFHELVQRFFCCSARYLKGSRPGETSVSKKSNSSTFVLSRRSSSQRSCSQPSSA

C[N+](C)(C)CC(=O)O
inactive: [1] | [2]

N#CCCCCC#N
inactive: [3] | [4] | [5] | [6] | [7] | [2]

CC(C)COP(=O)(OCC(C)C)OCC(C)C
inactive: [8] | [9] | [10] | [11] | Decorin, DCN (gene 1634) | [12] | [13] | [14]

CCOP(=O)(OCC)OCC
inactive: [15] | [1] | [16]

Nc1ccccc1C(=O)OCCc1ccccc1
inactive: [15] | [1]

Oc1ccc(C2(c3ccc(O)cc3)c3ccccc3-c3ccccc32)cc1
inactive: [1]

CC(=O)c1cc2c(cc1C)C(C)(C)C(C)CC2(C)C (centres undefined)
inactive: [16] | [17] | [2]

Oc1cc(Cl)ccc1Cl
inactive: [17] | [2] | [8] | [9] | [11] | Decorin, DCN (gene 1634) | [12] | [13] | [14]
active: [10] 0.245 µM

CC1(C)[C@H](C(=O)O[C@H](C#N)c2cccc(Oc3ccccc3)c2)[C@@H]1C=C(Br)Br
inactive: [8] | [9] | [10] | [11] | Decorin, DCN (gene 1634) | [12] | [13] | [14]

CC(C)(c1cc(Cl)c(O)c(Cl)c1)c1cc(Cl)c(O)c(Cl)c1
active: [10] 9.2 µM | [11] 34 µM | [12] 16.5 µM | [14] 9.55 µM
inactive: [9] | Decorin, DCN (gene 1634) | [13]

C=CC(=O)OCC(CC)CCCC (centres undefined)
active: Decorin, DCN (gene 1634) 0.016 µM
inactive: [15] | [2] | [8] | [9] | [10] | [11] | [12] | [13] | [14]

CCCCCCCCCCCC#N
active: [8] 30.7 µM | [12] 30.5 µM | [13] 33.7 µM | [14] 31.4 µM
inactive: [1] | [9] | [11] | Decorin, DCN (gene 1634)

CCOP(=O)(OCC)Oc1ccc([N+](=O)[O-])cc1
inactive: [1] | [16] | [17]

COc1ccc(CO)cc1
inactive: [2]

C=CC(=O)OCCO
inactive: [16]
active: [17] 26.7 µM

Clc1ccc(-c2ccccc2)cc1
active: [10] 0.121 µM
inactive: [15] | [2] | [8] | [9] | [11] | Decorin, DCN (gene 1634) | [12] | [13] | [14]
